# According to the supplement of paper PMC6897291:
# Test system: RIVA
# Assay: growth inhibition by drug alone (1 - RLU/untreated control) (fraction); higher = stronger inhibition
# Conditions: 177Lu-lilotomab satetraxetan 0 ug/ml
# Protocol: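 RIVA (RI-1) ABC-DLBCL cells were pretreated or not for 18 h with 0.5 ug/ml 177Lu-lilotomab satetraxetan (600 MBq/mg), washed and seeded (3000 cells/well) on 384-well plates pre-printed with the Selleck Cambridge Cancer Compound library. Viability was read by RealTime-Glo luminescence on days 3-6 after seeding. Effect = 1 - RLU/mean RLU of the 48 untreated no-drug control wells per plate; Bliss score = (M-E)/(1-Fa).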
SMILES,"growth inhibition by drug alone (10 nM, time (day): 3)","growth inhibition by drug alone (10 nM, time (day): 4)","growth inhibition by drug alone (10 nM, time (day): 5)","growth inhibition by drug alone (10 nM, time (day): 6)","growth inhibition by drug alone (100 nM, time (day): 3)","growth inhibition by drug alone (100 nM, time (day): 4)","growth inhibition by drug alone (100 nM, time (day): 5)","growth inhibition by drug alone (100 nM, time (day): 6)"
CN(C)CCN(C)CCc1ccc(Cl)c(Cl)c1,-0.216,-0.209,-0.338,-0.472,-0.276,-0.227,-0.333,-0.453
N.N.[Cl][Pt][Cl] [Cisplatin],-0.00407,-0.0943,-0.0938,-0.114,0.0654,-0.0804,-0.0914,-0.104
Cn1cc(C2=C(c3cn(C4CCN(Cc5ccccn5)CC4)c4ccccc34)C(=O)NC2=O)c2ccccc21,-0.161,-0.222,-0.236,-0.302,-0.273,-0.319,-0.329,-0.414
CC1=C2C[C@H]3[C@@H](CC=C4C[C@@H](O)CC[C@@]43C)[C@@H]2CC[C@]12O[C@@H]1C[C@H](C)CN[C@H]1[C@H]2C [Cyclopamine],-0.0274,0.0131,-0.0438,-0.264,0.0149,0.0126,-0.0321,-0.131
N[C@@H](Cc1ccc(N(CCCl)CCCl)cc1)C(=O)O [Melphalan],-0.0205,0.000425,-0.0866,-0.459,-0.259,-0.175,-0.164,-0.265
